Data on eleven compounds can be found in PubChem BioAssay (NCI).

The panel holds about 83,000 compounds, 20% with a hit somewhere; the sample as a whole holds those more often.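 The test compound was applied at a single concentration to cells in 96-well plates for 48 hours, and percent growth was recorded.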 Unmarked numbers belong to inactive results. Active and inactive are the calls of the source. Rule for the calls: active = growth percent below 10; inactive = the rest.

Holding throughout (experiment): NCI-60 one-dose screen, 48 h (100 = growth as untreated, 0 = no growth, -100 = all killed)
Assay [1] concerns NCI-H322M lung. As to conditions: 10 µM unless noted.
Assay [2] relates to COLO 205 colon. As to conditions: 10 µM.
Assay [3] has as its system K-562 leukemia. The settings on record: 10 µM unless noted.
In assay [4] the test system is U251 CNS. The settings on record: 10 µM unless noted.
For assay [5], the system named is LOX IMVI melanoma. As to conditions: 10 µM unless noted.
Assay [6] concerns TK-10 renal. As to conditions: 10 µM unless noted.
The subject of assay [7] is CCRF-CEM leukemia. The settings on record: 10 µM unless noted.
For assay [8], the system named is MOLT-4 leukemia. The settings on record: 10 µM.
Assay [9] relates to SR leukemia. The settings on record: 10 µM.
For assay [10], the system named is SK-OV-3 ovarian. The settings on record: 10 µM unless noted.
Assay [11] deals with IGROV1 ovarian. As to conditions: 10 µM.
Assay [12] deals with SW-620 colon. As to conditions: 10 µM unless noted.
Assay [13] relates to HCT-116 colon. The settings on record: 10 µM unless noted.
Assay [14] has as its system NCI-H522 lung. The settings on record: 10 µM unless noted.
Assay [15] relates to EKVX NSCLC. As to conditions: 10 µM unless noted.
Assay [16] concerns CAKI-1 renal. As to conditions: 10 µM unless noted.
The subject of assay [17] is HS 578T breast. As to conditions: 10 µM unless noted.
For assay [18], the system named is BT-549 breast. The settings on record: 10 µM.

Take `CC1(C)N=C(N)N=C(N)N1c1ccc(CNC(=O)Nc2ccc(S(=O)(=O)F)c(Cl)c2)c(Cl)c1`: the growth is 46% in assay [1]; 37.1% in assay [2]; 16.4% in [3]; 11.3% in assay [4]; 11.9% in [5]; 22.6% in [6]. For the same compound, the growth was 17.5% in assay [7]; 22.1% in assay [8]; 34.6% in [9]; 42.9% in assay [10]; 30.6% in assay [11]; 12.5% in assay [12]. Moreover, the growth in assay [13] is 10.1%.
For `CC(=O)O[C@H]1CC[C@H]2[C@@H]3CC[C@H]4CC=C(C)C[C@]4(C)[C@H]3CC[C@]12C`, the growth was 104% in [1]; 92.4% in [14]; 110% in [4]; 102% in assay [5]; 116% in assay [15]; 108% in assay [6]. Moreover, the growth was 50.7% in assay [16]; 108% in [7]; 94% in assay [8]; 102% in assay [10]; 107% in assay [11]; 109% in assay [17]. Also, the growth was 109% in assay [12] and 103% in assay [13].
On to `CO[C@@H](c1ccccc1Cl)[C@H](C)OC(N)=O`, for which the growth in assay [1] is 95.1%; in [14], 94.2%; in assay [3], 104%; in [4] it was 94.1%; in assay [5], 98.1%; in assay [15] it was 100%. The growth in assay [6] is 97.6%; in assay [16], 92.1%; in [7] it was 82.6%; in [9], 111%; in [10], 102%; in assay [11], 102%. The growth in [17] is 99.9%; in assay [12], 100%; in assay [13], 97.2%.
Take `c1ccc([As]=[As]c2ccccc2)cc1` (configuration not stated): the growth in [1] was -40.5% (active); in [2] it was -89.6% (active); in assay [3], -60.2% (active); in [4], -98.7% (active); in [5] it was -74.5% (active); in [6] it was -86% (active). The growth is -51.4% (active) in [16]; -49.1% (active) in [8]; -47.5% (active) in [9]; -84.1% (active) in [11]; 37.8% in [17]; -96.5% (active) in assay [18]. The growth in assay [12] was -68.1% (active); in assay [13], -99.4% (active).
Turning to `C=C=[CH][Sn]([c]1ccccc1)([c]1ccccc1)[c]1ccccc1`, the growth was -15.6% (active) in assay [1]; -69.4% (active) in assay [14]; -84.2% (active) in assay [2]; -75.6% (active) in [4]; -77.2% (active) in assay [5]; -32.7% (active) in assay [15]. Besides, the growth in [6] is -74.7% (active); in assay [16], -40.4% (active); in [7] it was -0.102% (active); in [10], -57.1% (active); in [11], -22.2% (active); in assay [17], 27%. Further, the growth in assay [18] was -34.9% (active); in [12] it was -74.8% (active).
Take `Cc1cc(NC(=O)NCCOc2ccc(N3C(N)=NC(N)=NC3(C)C)cc2Cl)ccc1S(=O)(=O)F`: the growth in assay [1] was 43.4%; in assay [2], 35.3%; in [3], 13%; in assay [6] it was 35.3%; in assay [7], 18.6%; in assay [8], 26.7%. The growth in [9] was 34.8%; in assay [10] it was 55.4%; in assay [11], 32.5%; in assay [18], 52.1%; in [12], 23.4%; in [13] it was 13.9%.
For `Cc1ccc(C[As+](c2ccccc2)(c2ccccc2)c2ccccc2)cc1`, the growth in assay [1] was 18.6%; in [14], -22% (active); in assay [3] it was 9.47% (active); in assay [4], 10.9%; in assay [5] it was -26.6% (active); in assay [6], 16.9%. Besides, the growth is 60.1% in assay [16]; 16.3% in assay [7]; 14% in [8]; -4.76% (active) in [10]; 9.49% (active) in assay [11]; 21% in [17]. Besides, the figures for the growth in assay [18] and in [12] were -4.76% (active) and 11.9%, respectively.
Regarding `CC1(C)N=C(N)N=C(N)N1c1ccc(CCCCc2ccc(S(=O)(=O)F)cc2)c(Cl)c1`, the growth was 43.1% in [1]; 33.2% in [2]; 13.1% in assay [3]; 8.78% (active) in assay [5]; 17% in [16]; 11.5% in assay [7]. Further, the growth was 33.4% in assay [9], 42% in assay [10], 29.1% in [11] and 12.8% in assay [13].
Turning to `CC(=O)[O][Hg][c]1nc2c(c(=O)n(C)c(=O)n2C)n1C`, the growth is 95.7% in assay [1]; 113% in [2]; 60.3% in assay [3]; -28.5% (active) in assay [5]; 110% in assay [6]; 100% in assay [8]. The growth in [9] was 41.3%; in assay [11] it was 81%; in [17] it was 105%; in assay [18], 111%; in assay [12], 71.1%; in [13], 99.9%.
For the compound `C=CCN1C(=O)C(CC)(CCC(C)C)C(=O)NC1=S` (configuration not stated), the growth is 106% in assay [1]; 108% in assay [2]; 99.8% in assay [3]; 97.3% in assay [4]; 109% in assay [5]; 115% in assay [6]. The growth is 97.7% in assay [16]; 86.3% in assay [7]; 103% in assay [9]; 100% in assay [10]; 108% in [11]; 106% in [18]. Further, the values for the growth in [12] and in [13] were 104% and 105%, respectively.
With `O=[N+]([O-])c1ccc(F)c([N+](=O)[O-])c1F`, the growth in assay [1] was 91.7%; in assay [14], 95.3%; in assay [2], 115%; in assay [3], 11.1%; in assay [4], 101%; in assay [5], 102%. For the same compound, the growth is 100% in assay [15]; 99.9% in [6]; 103% in assay [16]; 61.7% in assay [7]; 58% in [8]; 8.94% (active) in [9]. Further, the figures for the growth in assay [11], in assay [17] and in assay [12] were 105%, 103% and 88.2%, respectively.
